In PubChem BioAssay (NCI):
About 79,000 compounds went through this panel and 15% of them were active in at least one assay; those are over-represented in the sample as a whole. Active and inactive are the calls of the source. Rule as the data show it: active = growth inhibition above about 70%; inactive = the rest.

Key:
[1] = NCI Yeast Anticancer Drug Screen. Data for the rad52 strain (AID 147);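 also: 0% = growth of vehicle-treated control cultures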; conditions: S. cerevisiae rad52 mutant growth inhibition, hits give high values
Method in brief: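 The repair-mutant yeast strain was incubated with compounds, then growth was read and inhibition derived relative to vehicle.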

[2] = NCI Yeast Anticancer Drug Screen. Data for the wt1 strain (AID 149);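 also: 0% = growth of vehicle-treated wt1 cultures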; conditions: S. cerevisiae wt1 strain (SPY 50644) growth inhibition, hits give high values
Method in brief: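 Readout: yeast growth inhibition, normalised to vehicle controls, in the wt1 strain exposed to test compounds.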

[3] = NCI Yeast Anticancer Drug Screen. Data for the rad50EPP+ strain (AID 151);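 also: 0% = growth of vehicle-treated control cultures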; conditions: S. cerevisiae rad50 mutant strain, hits give high values
Method in brief: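 Vehicle-normalised growth inhibition; rad50EPP+ yeast strain, altered in DNA damage repair, compound-treated.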

[4] = NCI Yeast Anticancer Drug Screen. Data for the rad50 strain (AID 155);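 also: 0% = growth of vehicle-only cultures of the same strain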; conditions: S. cerevisiae rad50 strain growth inhibition, hits give high values
Method in brief: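 Compounds were tested on a yeast strain with an engineered DNA damage repair alteration; the reported value is growth inhibition normalised to vehicle treatment.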

[5] = NCI Yeast Anticancer Drug Screen. Data for the mec2-1 strain (AID 157); conditions: S. cerevisiae mec2-1 strain, hits give high values
Method in brief: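 Mutant yeast (mec2-1) grown with compound; growth inhibition relative to vehicle control reported.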

[6] = NCI Yeast Anticancer Drug Screen. Data for the sgs1 mgt1 strain (AID 161);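 also: 0% = growth of cultures given vehicle only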; conditions: S. cerevisiae sgs1 mgt1 strain, hits give high values
Method in brief: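 Yeast cells carrying a defined DNA-repair defect were exposed to test compounds. Growth inhibition was measured relative to vehicle-treated controls.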

[7] = NCI Yeast Anticancer Drug Screen. Data for the CLN2oe strain (AID 163);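 also: 0% = growth of vehicle-only control cultures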; conditions: S. cerevisiae CLN2oe strain, hits give high values
Method in brief: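 Compounds are applied to yeast harbouring a defined cell-cycle control change; reduced growth compared with vehicle-treated controls gives the value.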

[8] = NCI Yeast Anticancer Drug Screen. Data for the cln2 rad14 strain (AID 165);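 also: 0% = growth equal to vehicle treated cultures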; conditions: S. cerevisiae cln2 rad14 strain, hits give high values
Method in brief: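 Readout is yeast growth inhibition versus vehicle-treated controls, using a strain with cln2 and rad14 alterations exposed to compound.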

[9] = NCI Yeast Anticancer Drug Screen. Data for the bub3 strain (AID 167); conditions: S. cerevisiae bub3 mutant strain, hits give high values
Method in brief: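 Growth of a checkpoint-deficient yeast mutant is measured after compound exposure. Values represent inhibition relative to vehicle.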

[10] = NCI Yeast Anticancer Drug Screen. Data for the mlh1 strain (AID 171);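 also: 0% = growth of vehicle-treated control cultures of the same strain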; conditions: S. cerevisiae mlh1 strain growth inhibition, hits give high values
Method in brief: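 Measured: yeast growth. Reference: vehicle-treated controls. Organism: strain with a defined alteration affecting DNA damage repair or cell cycle control, treated with compound.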

[11] = NCI Yeast Anticancer Drug Screen. Data for the mlh1 rad18 strain (AID 175); conditions: S. cerevisiae mlh1 rad18 strain growth inhibition, hits give high values
Method in brief: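 Genetically defined yeast (DNA repair-deficient) exposed to compounds; growth inhibition determined relative to vehicle.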

[12] = NCI Yeast Anticancer Drug Screen. Data for the rad14 strain (AID 159);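 also: 0% = growth of vehicle-treated control cultures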; conditions: S. cerevisiae rad14 strain growth inhibition, hits give high values
Method in brief: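 Compound-treated yeast with a defined DNA-repair lesion; growth inhibition normalised to vehicle-treated cultures.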

[13] = NCI Yeast Anticancer Drug Screen. Data for the sgs1 strain (AID 173);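 also: 0% = growth of vehicle-only control cultures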; conditions: S. cerevisiae sgs1 mutant, hits give high values
Method in brief: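 Each compound was added to cultures of the altered yeast strain. Growth was recorded, and inhibition was derived by comparison with vehicle controls.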

[14] = NCI Yeast Anticancer Drug Screen. Data for the rad18 strain (AID 177); conditions: S. cerevisiae rad18 mutant growth inhibition, hits give high values
Method in brief: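 Vehicle-treated cultures served as the baseline for scoring compound-induced growth inhibition in DNA-repair-mutant yeast.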

[15] = at 5.0 µM (retest, dose inferred, filed as 0.5)
[16] = at 50.0 µM (retest, dose inferred, filed as 5.0)

Measured: growth inhibition

Oc1ccc(C=Nc2ccccc2O)cc1
active: [1]; at 33.0 µM 75% | [1]; at 100.0 µM 88% | [3]; at 11.0 µM 90% | [3]; at 33.0 µM 90% | [3]; at 100.0 µM 94% | [4]; at 3.7 µM 85% | [4]; at 11.0 µM 81% | [4]; at 33.0 µM 84% | [4]; [16] 80% | [4]; at 50.0 µM 78.8% | [4]; at 100.0 µM 90% | [9]; at 1.2 µM 75% | [9]; at 3.7 µM 82% | [9]; at 11.0 µM 81% | [9]; at 33.0 µM 83% | [9]; [16] 86% | [9]; at 50.0 µM 80.3% | [9]; at 100.0 µM 92% | [10]; at 100.0 µM 73% | [11]; [16] 86% | [11]; at 50.0 µM 70%
inactive: [1]; at 1.2 µM 34% | [1]; at 3.7 µM 52% | [1]; at 11.0 µM 56% | [2]; at 1.2 µM 28% | [2]; at 3.7 µM 28% | [2]; at 11.0 µM 25% | [2]; at 33.0 µM 27% | [2]; at 100.0 µM 39% | [3]; at 1.2 µM 35% | [3]; at 3.7 µM 68% | [4]; at 1.2 µM 68% | [4]; [15] 13% | [5]; at 1.2 µM 23% | [5]; at 3.7 µM 29% | [5]; [15] 26% | [5]; at 11.0 µM 33% | [5]; at 33.0 µM 44% | [5]; [16] 14% | [5]; at 50.0 µM 23% | [5]; at 100.0 µM 65% | [6]; [15] 15% | [6]; [16] 42% | [6]; at 50.0 µM 28.8% | [7]; at 1.2 µM 47% | [7]; at 3.7 µM 58% | [7]; at 11.0 µM 60% | [7]; at 33.0 µM 56% | [7]; at 100.0 µM 64% | [8]; [15] 11% | [8]; [16] 31% | [8]; at 50.0 µM 1.55% | [9]; [15] 55% | [10]; at 1.2 µM 32% | [10]; at 3.7 µM 45% | [10]; at 11.0 µM 36% | [10]; at 33.0 µM 45% | [11]; [15] 48%

O=C(CCc1ccccc1)ON1C(=S)C(c2ccccc2)(c2ccccc2)N=C1Sc1ccccc1
inactive: [1]; at 1.2 µM 13% | [1]; at 3.7 µM 9% | [1]; at 11.0 µM 19% | [1]; at 33.0 µM 23% | [1]; at 100.0 µM 36% | [2]; at 1.2 µM 6% | [2]; at 3.7 µM 6% | [2]; at 11.0 µM 13% | [2]; at 33.0 µM 14% | [2]; at 100.0 µM 17% | [3]; at 1.2 µM 0% | [3]; at 3.7 µM -6% | [3]; at 11.0 µM 1% | [3]; at 33.0 µM 7% | [3]; at 100.0 µM 5% | [4]; at 1.2 µM 36% | [4]; at 3.7 µM 34% | [4]; at 11.0 µM 31% | [4]; at 33.0 µM 29% | [4]; at 50.0 µM 50% | [4]; at 100.0 µM 28% | [5]; at 1.2 µM 22% | [5]; at 3.7 µM 14% | [5]; [15] 23% | [5]; at 11.0 µM 6% | [5]; at 33.0 µM 7% | [5]; at 50.0 µM 61% | [5]; at 100.0 µM 26% | [12]; at 1.2 µM 20% | [12]; at 3.7 µM 20% | [12]; at 11.0 µM 27% | [12]; at 33.0 µM 21% | [12]; at 100.0 µM 36% | [6]; [15] -22% | [6]; [16] 37% | [6]; at 50.0 µM 56.6% | [7]; at 1.2 µM 4% | [7]; at 3.7 µM -8% | [7]; at 11.0 µM -4% | [7]; at 33.0 µM 19% | [7]; at 100.0 µM 57% | [8]; [15] -2% | [8]; [16] 35% | [8]; at 50.0 µM 45.9% | [9]; at 1.2 µM 6% | [9]; at 3.7 µM -10% | [9]; [15] -1% | [9]; at 11.0 µM -5% | [9]; at 33.0 µM -7% | [9]; [16] 32% | [9]; at 100.0 µM 22% | [13]; at 1.2 µM 43% | [13]; at 3.7 µM 44% | [13]; at 11.0 µM 46% | [13]; at 33.0 µM 49% | [13]; at 100.0 µM 56% | [14]; at 1.2 µM 21% | [14]; at 3.7 µM 19% | [14]; at 11.0 µM 10% | [14]; at 33.0 µM 21% | [14]; at 100.0 µM 40%
active: [4]; [15] 91% | [4]; [16] 96% | [5]; [16] 94% | [9]; at 50.0 µM 78.7%

COc1cc(CNc2ccc(C(C)C)cc2)cc(OC)c1OC
active: [1]; at 100.0 µM 78% | [4]; at 100.0 µM 73% | [12]; at 100.0 µM 72% | [9]; [16] 78% | [9]; at 100.0 µM 71% | [10]; at 100.0 µM 76% | [13]; at 100.0 µM 84%
inactive: [1]; at 1.2 µM 21% | [1]; at 3.7 µM 3% | [1]; at 11.0 µM -17% | [1]; at 33.0 µM 13% | [2]; at 1.2 µM 1% | [2]; at 3.7 µM 15% | [2]; at 11.0 µM 7% | [2]; at 33.0 µM -8% | [2]; at 100.0 µM 56% | [3]; at 1.2 µM -4% | [3]; at 3.7 µM -6% | [3]; at 11.0 µM 5% | [3]; at 33.0 µM 26% | [3]; at 100.0 µM 28% | [4]; at 1.2 µM 13% | [4]; at 3.7 µM 0% | [4]; [15] -1% | [4]; at 11.0 µM -2% | [4]; at 33.0 µM -19% | [4]; [16] -3% | [4]; at 50.0 µM 32.5% | [5]; at 1.2 µM 8% | [5]; at 3.7 µM -8% | [5]; [15] -42% | [5]; at 11.0 µM -4% | [5]; at 33.0 µM -25% | [5]; [16] 1% | [5]; at 50.0 µM 25.4% | [5]; at 100.0 µM 59% | [12]; at 1.2 µM -6% | [12]; at 3.7 µM -17% | [12]; at 11.0 µM -31% | [12]; at 33.0 µM -50% | [6]; [15] -7% | [6]; [16] 25% | [6]; at 50.0 µM 64% | [7]; at 1.2 µM -12% | [7]; at 3.7 µM -19% | [7]; at 11.0 µM -28% | [7]; at 33.0 µM -50% | [7]; at 100.0 µM -4% | [8]; [15] 6% | [8]; [16] 24% | [8]; at 50.0 µM 6.85% | [9]; at 1.2 µM -13% | [9]; at 3.7 µM -22% | [9]; [15] 13% | [9]; at 11.0 µM -26% | [9]; at 33.0 µM -6% | [9]; at 50.0 µM 65.2% | [10]; at 1.2 µM -2% | [10]; at 3.7 µM -21% | [10]; at 11.0 µM -15% | [10]; at 33.0 µM -20% | [13]; at 1.2 µM 26% | [13]; at 3.7 µM 23% | [13]; at 11.0 µM 21% | [13]; at 33.0 µM 11% | [11]; [15] -11% | [11]; [16] 32% | [11]; at 50.0 µM 55.7% | [14]; at 1.2 µM 4% | [14]; at 3.7 µM 9% | [14]; at 11.0 µM -5% | [14]; at 33.0 µM 9% | [14]; at 100.0 µM 64%
